Test results: PubChem BioAssay (NCI)
Compounds without any hit were thinned out: in the full panel of roughly 83,000, 20% have a hit.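 How to read the values: 0–100, growth inhibition (40 = 60% inhibited); 0, no net growth; -100 to 0, cell death (-40 = 40% of starting cells died; -100 = all dead).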 The source made the active and inactive calls. Rule for the calls: active = growth percent below 10; inactive = the rest.

Tested on: UO-31 renal
Test: NCI-60 one-dose screen, 48 h (100 = growth as untreated, 0 = no growth, -100 = all killed)
Details: 10 µM unless noted

Compound | growth
O=c1ccn(-c2ncnc3nc[nH]c23)cc1 | 67% (inactive)
CCN(CC)c1ccc(CNc2ccnc3ccccc23)cc1 | 31.6% (inactive)
COc1ccc(CN2CCc3c(Sc4ccccc4)nc(N)nc3C2=O)c(OC)c1 | 29.6% (inactive)
COc1ccc(/C=C\c2cc(OC)c(OC)c(OC)c2)cc1OC(=O)c1cccc(Cn2cc(CCOC(=O)c3cccc(Cn4nnc5c4C(=O)c4ccccc4C5=O)c3)nn2)c1 | 36.6% (inactive)
CCCCN(CCCC)C(=O)CC | 99.5% (inactive)
O=C1Nc2ccc3c(c2/C1=C\c1cc2c(cc1Br)OCO2)OCO3 | -15.9% (active)
O=C1/C(=C/c2ccccc2)CN(C(=O)CCN2CCC(=NO)CC2)C/C1=C\c1ccccc1 | -84% (active)
COc1ccc2c(c1)[nH]c(=O)c1c3cc(OC)ccc3cn21 | 28.6% (inactive)
COc1ccc(Nc2nc(N)nc3c2CCN(Cc2ccc(OC)cc2OC)C3=O)cc1 | 60.3% (inactive)
Cn1ccc(=O)c(S(N)(=O)=O)c1 | 69% (inactive)
Cc1cc(N/N=C/c2nc(-c3ccccc3)oc2C)c2cc(Br)ccc2n1 | 78.1% (inactive)
Cc1nn(-c2ccc([N+](=O)[O-])cc2)c2ncnc(NCCc3ccccc3)c12 | 79.7% (inactive)
CCN(CC)CCC(CNc1ccnc2cc(Cl)ccc12)c1ccc(Cl)cc1 (stereo not drawn) | -84.7% (active)
OC(c1cc2cc(Br)ccc2c2cc(Br)ccc12)C1CCCCN1 (stereo not drawn) | -80.6% (active)
C=C1CCC2C3(C)COC(c4c(OC)cccc4OC)OC3CCC2(C)C1C/C=C1/C(=O)OCC1O (stereo not drawn) | 46.2% (inactive)
COC(=O)c1cc2cc(-c3ccc(OC)cc3)cnc2[nH]1 | 34.9% (inactive)
Cc1ccc(S(=O)(=O)n2cc(C(=O)C(=O)N3CCOCC3)c3ccccc32)cc1 | 59.7% (inactive)
COc1ccc(-c2nc(/C=N/Nc3cc(C)nc4ccc(Cl)cc34)c(C)o2)cc1 | -98.4% (active)
O=C1c2ccccc2-c2ccccc2C1(Cl)Cl | -100% (active)
COc1ccc(-c2cn(-c3cccc(C(=O)/C=C/c4cc(OC)c(OC)c(OC)c4)c3)c(=O)[nH]2)cc1OC | 68.3% (inactive)

Compound | growth
CCCCCCCCCCCCNC(=O)[C@H]1CSC(c2ccsc2)N1 (stereo partly drawn) | -99.6% (active)
COc1cc(C2NN=C3c4ccccc4CCC32)cc(OC)c1OC (stereo not drawn) | 41.4% (inactive)
O=C(N/N=C/C=C\c1ccccc1)C(=O)N/N=C/C=C/c1ccccc1 | 91.3% (inactive)
CN1CCN(Cc2ccc(NC(=O)c3cncc(C#Cc4cnc(N)c5ccncc45)c3)cc2C(F)(F)F)CC1 | 3.59% (active)
N=C(N)c1ccc(-c2ccc(-c3ccc4ccccc4c3)s2)cc1 | 84.6% (inactive)
COc1cc(/C=C/C(=O)c2cccc(-n3cc(-c4cc(OC)c(OC)c(OC)c4)[nH]c3=O)c2)cc(OC)c1OC | 6.2% (active)
N=C(N)c1ccc(-c2ccc(-c3ccc(-c4cccs4)s3)s2)cc1 | 93% (inactive)
COc1ccc(-c2ccc(-c3ccc(C(=N)N)s3)s2)cc1Cl | 81.4% (inactive)
O=c1[nH]c2ccc(Br)cc2c2c1C(c1ccc(Cl)cc1)c1c(ncn3nc(-c4ccco4)nc13)O2 (stereo not drawn) | 35% (inactive)
N=C(N)c1ccc(-c2cc(Cl)cc(Cl)c2)cn1 | 70.2% (inactive)
Cc1nc2ncccc2nc1Nc1ccc(S(=O)(=O)Nc2cncs2)cc1 | 58.8% (inactive)
Cc1cc(N/N=C/c2nc(-c3ccccc3)oc2C)c2cc(Cl)ccc2n1 | -99.2% (active)
Cc1nc2ncccc2nc1Nc1ccc(S(=O)(=O)Nc2ccccn2)cc1 | 61.5% (inactive)
NC(=S)N/N=C1\CCCC(C(F)(F)F)C1 (stereo not drawn) | 64.8% (inactive)
Oc1ccc2cc(Br)ccc2c1-c1c(O)ccc2cc(Br)ccc12 | 24.3% (inactive)
CCC(=O)Oc1ccc(/C(=C(/C)Cc2cccc(OC)c2)c2ccc(OCCN(C)C)cc2)cc1 | 67.4% (inactive)
COC1=C(OC)C(=O)C(CCCCCCCCCC[P+](c2ccccc2)(c2ccccc2)c2ccccc2)=C(C)C1=O | -18.2% (active)
O=C(CN1CCN(c2cc3c(cc2F)c(=O)c(C(=O)N/N=C/c2ccccc2O)cn3C2CC2)CC1)N/N=C\c1ccccc1O | 4.8% (active)
COc1ccc(-c2ccc(-c3ccc(C(=N)N)cn3)s2)cc1OC | 85.7% (inactive)

Tested on: TK-10 renal
Test: as above
Details: 10 µM unless noted

Compound | growth
O=c1ccn(-c2ncnc3nc[nH]c23)cc1 | 86.4% (inactive)
CCN(CC)c1ccc(CNc2ccnc3ccccc23)cc1 | 60% (inactive)
COc1ccc(CN2CCc3c(Sc4ccccc4)nc(N)nc3C2=O)c(OC)c1 | 59.9% (inactive)
COc1ccc(/C=C\c2cc(OC)c(OC)c(OC)c2)cc1OC(=O)c1cccc(Cn2cc(CCOC(=O)c3cccc(Cn4nnc5c4C(=O)c4ccccc4C5=O)c3)nn2)c1 | 76.4% (inactive)
CCCCN(CCCC)C(=O)CC | 114% (inactive)
O=C1Nc2ccc3c(c2/C1=C\c1cc2c(cc1Br)OCO2)OCO3 | -31.2% (active)
O=C1/C(=C/c2ccccc2)CN(C(=O)CCN2CCC(=NO)CC2)C/C1=C\c1ccccc1 | 0.636% (active)
COc1ccc2c(c1)[nH]c(=O)c1c3cc(OC)ccc3cn21 | 48.7% (inactive)
COc1ccc(Nc2nc(N)nc3c2CCN(Cc2ccc(OC)cc2OC)C3=O)cc1 | 84.8% (inactive)
Cn1ccc(=O)c(S(N)(=O)=O)c1 | 113% (inactive)
Cc1cc(N/N=C/c2nc(-c3ccccc3)oc2C)c2cc(Br)ccc2n1 | 101% (inactive)
Cc1nn(-c2ccc([N+](=O)[O-])cc2)c2ncnc(NCCc3ccccc3)c12 | 108% (inactive)
CCN(CC)CCC(CNc1ccnc2cc(Cl)ccc12)c1ccc(Cl)cc1 (stereo not drawn) | -8.87% (active)
OC(c1cc2cc(Br)ccc2c2cc(Br)ccc12)C1CCCCN1 (stereo not drawn) | -90.5% (active)
C=C1CCC2C3(C)COC(c4c(OC)cccc4OC)OC3CCC2(C)C1C/C=C1/C(=O)OCC1O (stereo not drawn) | 50.5% (inactive)
COC(=O)c1cc2cc(-c3ccc(OC)cc3)cnc2[nH]1 | 38.9% (inactive)
Cc1ccc(S(=O)(=O)n2cc(C(=O)C(=O)N3CCOCC3)c3ccccc32)cc1 | 94.6% (inactive)
COc1ccc(-c2nc(/C=N/Nc3cc(C)nc4ccc(Cl)cc34)c(C)o2)cc1 | -36.1% (active)
O=C1c2ccccc2-c2ccccc2C1(Cl)Cl | 90% (inactive)
COc1ccc(-c2cn(-c3cccc(C(=O)/C=C/c4cc(OC)c(OC)c(OC)c4)c3)c(=O)[nH]2)cc1OC | 96.1% (inactive)

Compound | growth
CCCCCCCCCCCCNC(=O)[C@H]1CSC(c2ccsc2)N1 (stereo partly drawn) | -91.6% (active)
COc1cc(C2NN=C3c4ccccc4CCC32)cc(OC)c1OC (stereo not drawn) | 94.1% (inactive)
O=C(N/N=C/C=C\c1ccccc1)C(=O)N/N=C/C=C/c1ccccc1 | 104% (inactive)
CN1CCN(Cc2ccc(NC(=O)c3cncc(C#Cc4cnc(N)c5ccncc45)c3)cc2C(F)(F)F)CC1 | 48.6% (inactive)
N=C(N)c1ccc(-c2ccc(-c3ccc4ccccc4c3)s2)cc1 | 27% (inactive)
COc1cc(/C=C/C(=O)c2cccc(-n3cc(-c4cc(OC)c(OC)c(OC)c4)[nH]c3=O)c2)cc(OC)c1OC | 27.8% (inactive)
N=C(N)c1ccc(-c2ccc(-c3ccc(-c4cccs4)s3)s2)cc1 | 95.3% (inactive)
COc1ccc(-c2ccc(-c3ccc(C(=N)N)s3)s2)cc1Cl | -45.1% (active)
O=c1[nH]c2ccc(Br)cc2c2c1C(c1ccc(Cl)cc1)c1c(ncn3nc(-c4ccco4)nc13)O2 (stereo not drawn) | 110% (inactive)
N=C(N)c1ccc(-c2cc(Cl)cc(Cl)c2)cn1 | 115% (inactive)
Cc1nc2ncccc2nc1Nc1ccc(S(=O)(=O)Nc2cncs2)cc1 | 101% (inactive)
Cc1cc(N/N=C/c2nc(-c3ccccc3)oc2C)c2cc(Cl)ccc2n1 | -76.3% (active)
Cc1nc2ncccc2nc1Nc1ccc(S(=O)(=O)Nc2ccccn2)cc1 | 106% (inactive)
NC(=S)N/N=C1\CCCC(C(F)(F)F)C1 (stereo not drawn) | 112% (inactive)
Oc1ccc2cc(Br)ccc2c1-c1c(O)ccc2cc(Br)ccc12 | 52% (inactive)
CCC(=O)Oc1ccc(/C(=C(/C)Cc2cccc(OC)c2)c2ccc(OCCN(C)C)cc2)cc1 | 99.4% (inactive)
COC1=C(OC)C(=O)C(CCCCCCCCCC[P+](c2ccccc2)(c2ccccc2)c2ccccc2)=C(C)C1=O | -56.7% (active)
O=C(CN1CCN(c2cc3c(cc2F)c(=O)c(C(=O)N/N=C/c2ccccc2O)cn3C2CC2)CC1)N/N=C\c1ccccc1O | 43.2% (inactive)
COc1ccc(-c2ccc(-c3ccc(C(=N)N)cn3)s2)cc1OC | 128% (inactive)
